Results filed as inconclusive are left out. Values without a mark were called inactive. Activity calls are given as the source filed them. The call rests on the fitted dose curve; in most records, active means well fitted inhibition curve with a large enough effect; inconclusive means small, poorly fitted or top-dose-only effect; inactive means no such curve, though single readings can be large or run the other way.
These molecules were tested against Thyroid hormone receptor beta (Homo sapiens) (UniProt P10828) (assay: Concentration Response Confirmation Assay for Inhibitors of the Interaction of Thyroid Hormone Receptor and Steroid Receptor Coregulator 2). Settings: TRb LBD + Texas Red SRC2 peptide, fluorescence polarization, 5 h; series mostly up to 92.2 µM; activity, negative = inhibition: at the top concentration.
Sequence of Thyroid hormone receptor beta (Homo sapiens) (P10828 whole entry, looked up, the tested form may be a part): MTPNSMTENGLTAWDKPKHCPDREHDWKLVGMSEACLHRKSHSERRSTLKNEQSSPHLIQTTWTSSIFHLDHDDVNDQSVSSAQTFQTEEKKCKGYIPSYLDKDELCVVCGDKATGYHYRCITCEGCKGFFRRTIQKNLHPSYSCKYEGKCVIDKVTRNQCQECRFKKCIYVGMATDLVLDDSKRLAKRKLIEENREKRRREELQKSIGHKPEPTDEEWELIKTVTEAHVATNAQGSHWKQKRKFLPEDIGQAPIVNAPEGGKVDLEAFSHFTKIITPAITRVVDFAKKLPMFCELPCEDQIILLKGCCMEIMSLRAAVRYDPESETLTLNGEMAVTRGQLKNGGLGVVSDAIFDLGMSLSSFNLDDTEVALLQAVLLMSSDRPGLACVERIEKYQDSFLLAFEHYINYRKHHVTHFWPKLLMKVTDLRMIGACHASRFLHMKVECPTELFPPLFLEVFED
Source text: NIH Molecular Libraries Probe Production Network [MLPCN] NIH Chemical Genomics Center [NCGC] MLPCN Grant: DK058080 Assay Provider: R. Kip Guy, St. Jude Children's Research Hospital NCGC Assay Overview: Thyroid receptor (TR) regulates many homeostatic processes including basal metabolism, cardiovascular function, body weight, and lipid trafficking. TR modulators are potential therapeutics for obesity and hyperlipidemias but current thyroid analogs have undesirable side effects, particularly cardiac stimulation. To identify inhibitors that specifically prevent the interaction of TR with the steroid receptor coregulator 2 (SRC2), a fluorescence polarization assay was screened. This assay detects interaction of the ligand-binding domain of human TRb with a Texas Red labeled SRC2 peptide, corresponding to a 20 amino acid region of the nuclear receptor interaction domain (Arnold et al., 2006). Small molecule inhibitors that block the interaction of TR and SRC2 are detected by a decrease in fluorescence polarization. This assay is a confirmation assay for AID 1469. Arnold, L. A.; Estebanez-Perpina, E.; Togashi, M.; Shelat, A.; Ocasio, C. A.; McReynolds, A. C.; Nguyen, P.; Baxter, J. D.; Fletterick, R. J.; Webb, P.; Guy, R. K. A high-throughput screening method to identify small molecule inhibitors of thyroid hormone receptor coactivator binding. Sci STKE 2006, p 13.
NCGC Assay Protocol Summary: For screening, 5 uL/well 0.6 uM TRb and 20 nM SRC2 Texas Red in protein buffer (20mM Tris hydrochloride, 100mM NaCl, 10% glycerol, 1mM EDTA, 0.01% NP-40, 1mM DTT, 1uM T3 and 5% DMSO) was dispensed into black solid 1536-well plates (Grenier) using a solenoid-based dispenser. Following transfer of 23 nL compound or DMSO vehicle by a pin tool, the plates were centrifuged 15 s at 1000 RPM and incubated 5 hr at ambient temperature. The plates were read by an Envision (Perkin Elmer) to detect fluorescence polarization of SRC2 Texas Red (555 nm excitation and 632 nm emission). Data were normalized to unbound (all components except TRb) and bound SRC2 Texas Red controls. In this assay, we provide % activity data for each concentration as well as potencies for the active compounds. Keywords: NIH Roadmap, MLPCN, MLI, MLSMR, qHTS, NCGC, qHTS, thyroid hormone receptor, steroid receptor coactivator, fluorescence polarization

SMILES	activity, negative = inhibition	Potency
CCCc1cc(=O)[nH]c(=S)[nH]1	2.69%	–
O=C(O)/C=C/C(=O)Nc1ccc(OC(F)(F)F)cc1Br	–	50.1 µM (active)
O=C(O)C1C2C=CC(O2)C1C(=O)Nc1ccc(S(=O)(=O)N2CCc3ccccc32)cc1 (stereo not given)	–	39.8 µM (active)
Cc1nc2ccccc2n2c(O)c(CC(=O)O)cc12	–	35.5 µM (active)
O=c1[nH]c(Nc2ccccc2)cc2ccccc12	–	35.5 µM (active)
CCCCOc1ccc(C(=O)CCN2CCCCC2)cc1	–	5.01 µM (active)
CS(=O)(=O)c1ccc(C(=O)OCC(=O)NC(=O)C2CCCCC2)cc1[N+](=O)[O-]	–	10 µM (active)
CN(CCO)c1nc(N)c2c(N)nc3c(c2c1C#N)CC(=O)N3C1CCCC1	-12%	–
O=C1CCCC(O)=C1N=Nc1cccc(S(=O)(=O)N2CCOCC2)c1	-22.7%	–
COc1ccc(-c2nc(CS(=O)CC(=O)NCc3ccccn3)c(C)o2)cc1 (stereo not given)	–	35.5 µM (active)
O=C(NNc1cc(N2CCOCC2)nc(N2CCOCC2)n1)c1ccc([N+](=O)[O-])cc1	–	20 µM (active)
Cc1nnc(SCC(=O)Nc2ccc(N(C)C)cc2)[nH]c1=O	-22.7% [at 184 µM]	–
COc1cc(C(c2c(C)[nH][nH]c2=O)c2c(C)[nH][nH]c2=O)ccc1OC(=O)c1cccc(C)c1	–	31.6 µM (active)
Cc1ccc(OC(=S)Nc2ccc(O)cc2)cc1	-4.64%	–
O=C(NNc1cc(N2CCOCC2)nc(N2CCOCC2)n1)c1ccc(Cl)c(Cl)c1	–	31.6 µM (active)
O=C(O)/C=C/C(=O)Nc1ccc(SC(F)(F)C(F)(F)C(F)(F)F)cc1	–	7.94 µM (active)
Cn1c(=O)[nH]c2nnc(-c3ccc(Cl)c(Cl)c3)nc2c1=O	1.02%	–
Cn1cc[nH]c1=S	-4.85%	–
CC1=NN(Cc2ccccc2)C(=O)C1	-18.9%	–
Nc1cc(-c2ccccc2)c[nH]c1=O	-24.2%	–

SMILES	activity, negative = inhibition	Potency
Cc1cccc(S(=O)(=O)c2cn(Cc3ccccc3)c3cc(N4CCC(C)CC4)c(F)cc3c2=O)c1	-21.4% [at 184 µM]	–
Cc1cccc(Cn2c(C(=O)OC(C)C)cc3c2ccn3C)c1	-13.5%	–
CN1CCc2ccc3c4c2[C@]1(C)Cc1cccc(c1-4)OCO3	–	89.1 µM (active)
C=CCNC(=O)/C(C#N)=C\c1cc(Cl)c(OCC)c(OC)c1	–	35.5 µM (active)
O=c1cc(C23CC4CC(CC(C4)C2)C3)[nH][nH]1	-5.48%	–
CC(NC(=O)Nc1ccc(O)cc1)(C(F)(F)F)C(F)(F)F	-30.8%	–
Oc1ccc2ccccc2c1C=NC12CN3CCN(CN(C3)C1)C2	–	28.2 µM (active)
Nc1cc(-c2ccncc2)c[nH]c1=O	-4.94%	–
CCCCCCN=CC1=C(O)CC(C)(C)CC1=O	-8.95%	–
Cn1c(NNC(=O)c2c(F)cccc2F)cc(=O)n(C)c1=O	-7.88%	–
Oc1ccc2ccccc2c1/C=N/c1nccs1	–	31.6 µM (active)
Oc1ccc2ccccc2c1/C=N/c1nc2c(s1)CCCC2	–	28.2 µM (active)
Cc1cc2ccccc2n1CCNC(=O)C(C)Oc1ccccc1 (stereo not given)	-23%	–
C=CCNC(=O)/C(C#N)=C/c1c(C)nn(-c2ccc(Cl)cc2)c1Cl	–	17.8 µM (active)
COn1c2c(c3c4nonc4ccc31)CCCC2	–	35.5 µM (active)
CN1N=C(C(C)(C)C)CC1=O	-8.25%	–
C=CC(=O)OCCOc1ccccc1	–	112 µM (active)
Cc1cc(N=Cc2c(O)ccc3ccccc23)no1	–	28.2 µM (active)
O=C(Nc1nc2ccc(Cl)cc2s1)c1ccc(N2CCCCC2)c([N+](=O)[O-])c1	-30%	–
COc1cc(/C=C(\C#N)C(=O)NCC2CCCO2)ccc1OCCC(C)C (stereo not given)	–	35.5 µM (active)

Reference: PubChem BioAssay AID1573 (National Center for Advancing Translational Sciences (NCATS), 2009)
